A selection: hits, their analogues and other compounds. The true share with any hit is near 3.2%.
TMEM16A act = activators or potentiators of mouse TMEM16A chloride channel | Q8BHY3 | HEK293 TMEM16A/YFP-H148Q/I152L, iodide quench fluorescence; stronger effect = lower value | B-score at 10 µM | actives 0.3% (n = 340,000) | AID 623877;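 active means fluorescence-ratio B-score plate-corrected deviation score at least 3 library SD below zero, with starting fluorescence score within 5 deviations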;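 further: channel opened by trigger with iodide after compound preincubation; score built on the fluorescence ratio of max minus min over baseline; more negative score means more quench and so TMEM16A activation or potentiation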
CHT inh = inhibits the human high affinity choline transporter. actives 0.86% (n = 310,000). B-score at 10 µM. Q9GZV3. AID 488975. CHT-expressing cells, membrane potential dye, choline response; stronger effect = lower value;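 active means B-score over 3 SD under the library average, and starting fluorescence ratio not unusually high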;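 further: choline stimulus applied at its EC90 after an EC20 pre-addition; B-score computed on integrated fluorescence ratio after choline addition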
CHT PAM = human CHT allosteric activation | Q9GZV3 | CHT-expressing cells, membrane potential dye, choline EC20; stronger effect = higher value; LV-AA mutant CHT in HEK293 cells | B-score at 10 µM | actives 0.49% (n = 310,000) | AID 488977;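 active means initial fluorescence not abnormally high and integrated response B-score, plate-corrected, over 3 SD above library mean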
TMEM16A inh = inhibitors of mouse TMEM16A calcium-activated chloride channel. HEK293 TMEM16A/YFP iodide influx fluorescence, ionomycin. actives 1.2% (n = 310,000). normalized B-score (activity score, 25-100; higher = stronger inhibition) at 10 µM. Q8BHY3;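 active means ratio plate-corrected score three or more library SD toward inhibition, starting fluorescence score within five deviations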;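 further: score derived from kinetic fluorescence span divided by baseline fluorescence per well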
Kir21 inh = Kir2.1 (mouse) channel inhibition; HEK293-Kir2.1, FluxOR thallium flux fluorescence; stronger effect = lower value; B-score at 10 µM; actives 0.85% (n = 310,000); AID 1672;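 active means fluorescence ratio B-score at or below minus 3 SD of library scores, with starting-brightness B-score within 2 SD, cut at about -4.2 in these data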;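 further: channel flux triggered by added potassium and thallium sulfate stimulus; B-score of peak minus minimum fluorescence over baseline after thallium stimulus; more negative B-score means stronger Kir2.1 block with less thallium influx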
Rce1 inhib = blocks yeast Ras-converting enzyme | Q03530 | yeast membranes, quenched prenylated peptide cleavage fluorescence | calls only | actives 0.27% (n = 290,000);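 active means fall in fluorescence gain of 50% or more versus controls, with final raw signal at or below 3038400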
Target sequence (Q03530 whole entry, looked up): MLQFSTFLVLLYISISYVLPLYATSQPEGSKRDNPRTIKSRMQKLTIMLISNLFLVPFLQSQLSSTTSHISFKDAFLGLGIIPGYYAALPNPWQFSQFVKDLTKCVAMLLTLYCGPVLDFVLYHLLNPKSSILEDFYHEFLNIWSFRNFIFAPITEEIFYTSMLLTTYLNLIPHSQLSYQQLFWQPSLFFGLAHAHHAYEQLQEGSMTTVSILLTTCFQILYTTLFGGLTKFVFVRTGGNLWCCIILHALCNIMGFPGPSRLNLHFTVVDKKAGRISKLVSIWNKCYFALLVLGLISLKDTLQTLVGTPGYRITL
Hits are given with their value; - = inactive; . = no result shown; + = active, no number.

SMILES	TMEM16A act	CHT inh	CHT PAM	TMEM16A inh	Kir21 inh	Rce1 inhib
CCc1c2ccccc2nn1-c1ccccc1C(=O)C(C)=O	-	-	-	-	-4.8	-
O=C(NCc1ccco1)/C(=C/C=C/c1ccccc1)NC(=O)c1ccco1	-	-	-	-	-	-
Clc1ccc(CN2CCc3c([nH]c4ccccc34)C2)cc1Cl	-	-	-	-	-	+
COc1ccccc1Sc1nc(-c2ccccn2)ncc1OC	-	-	-	-	-	-
S=C(NCCC(c1ccccc1)c1ccccc1)Nc1ccc(Cl)cc1	-	-	-	100	-	-
CC1(C)NC(=O)N(CCOCCOc2ccccc2-c2ccccc2)C1=O	-	-	-	-	-5.4	-
NC(=O)c1ccc(NS(=O)(=O)c2ccc(Br)s2)cc1	-21	.	.	.	.	.
O=C(NCCc1csc(-c2ccccc2)n1)c1cccs1	-	-	-	-	-	-
CCOCc1cc(C)[nH]c(=O)c1C#N	-	-	-	-	-	+
Cc1cc(Br)ccc1NC(=O)CN(C)C(=O)CN1C(=O)NC(C)(C2CC2)C1=O (stereo not drawn)	-	.	.	.	.	.
COc1ccc2c(c1)CCC(C)N2C(=O)C(=O)c1c[nH]c2ccccc12 (stereo not drawn)	-	-	-	-	-	-
CCN(C(=O)c1c(C)noc1C)c1c(N)n(Cc2ccccc2)c(=O)[nH]c1=O	-	.	.	.	.	.
CCOC(=O)c1ccc2c(c1)N(CC#N)C(=O)C(C)(C)O2	-	-	-	25	-	-
Clc1ccc(-c2cn(-c3ccc(Cl)cc3)c3[n+]2CCCCC3)cc1	-	-	-	-	-	-
COc1ccc(CNC(=O)C(c2ccco2)N(C(=O)CNS(=O)(=O)c2ccccc2)c2ccccc2C)cc1 (stereo not drawn)	-	-	-	25	-	-
CCC(=O)Nc1nnc(SCCOC)s1	-	-	-	25	-	-
Cc1ccnc2c1ccc1cccnc12	-	.	.	.	.	.
C#CCOCCOCCOCCNc1nc(N2CCN(C(=O)CCCCCCCCCCNC(=O)Cn3cc(CCCCCN)nn3)CC2)nc(N2CCN(C(=O)CCCCCCCCCCNC(=O)[C@H]([C@@H](C)CC)n3cc(CCCCN=C(N)N)nn3)CC2)n1	-21	-	-	-	.	.
COc1ccc(S(=O)(=O)N2CCCCCC2)cc1C(=O)N(C)Cc1ccc(C(C)(C)C)cc1	-	-	-	25	-	-
CN(CC(=O)Nc1ccccc1Cl)C(=O)Cn1cnc2ccccc2c1=O	-	.	.	.	.	.
CN(C(=O)c1ccccc1F)C(c1ccccc1)c1ccccc1	-	-	-	-	-7.19	-
CN1CCN(C2=Cc3ccccc3Sc3cc(F)ccc32)CC1	-	-	-	-	-8.4	-
CC(C(=O)Nc1ccccc1)N(c1cccc(Cl)c1)S(C)(=O)=O (stereo not drawn)	-	-	-	-	-	-
O=C(N/N=C/c1cn(-c2ccccc2)nc1-c1cc2ccccc2o1)c1ccncc1	-	-	-	25	-	-
C=CCn1c(O)c(N=NC(=S)Nc2ccc(OC)cc2)c2ccccc21	-	-	-	-	-5.3	-
SMILES	TMEM16A act	CHT inh	CHT PAM	TMEM16A inh	Kir21 inh	Rce1 inhib
O=S(=O)(NCCS(=O)(=O)N1CCN(c2ccccc2)CC1)c1ccccc1	-	-	-	-	-	-
CN1CCc2c(sc(N)c2C(=O)O)C1	-	-	-	-	-	-
COc1ccc([N+](=O)[O-])cc1NC(=O)CSCc1cc(C)cc(C)c1	-	-	-	-	-8.7	-
O=C(CCNS(=O)(=O)c1cccc2nsnc12)NCc1ccc(F)cc1	-	-	-	-	-	-
CCN(CC)S(=O)(=O)c1cccc(-c2n[nH]c(=S)n2Cc2ccccc2)c1	-	-	-	-	-	+
Cc1ccc(C(C)C)c(OCCCCN2CCNCC2)c1	-	-	-	-	-6.1	.
Cc1ccc(C)c(N2CCN(CCCNC(=O)Cn3cccc3C(=O)c3ccccc3C)CC2)c1	-	-	-	-	-7.4	-
Cc1cccc(CN2CCc3c([nH]c4ccccc34)C2)c1	-	-	-	-	-5.9	-
O=C(Nc1ccc(Br)cc1)c1cccc(S(=O)(=O)Nc2ccccn2)c1	-	-	-	-	-	-
O=C(NCCC(c1ccccc1)c1ccco1)c1cccs1 (stereo not drawn)	-	-	-	-	-	-
CCc1ccc(/C=C2/SC(=S)N(CCC(=O)Nc3ccc(C(=O)O)cc3)C2=O)cc1	-	-	-	-	-	-
CCCn1c(SCC(=O)N2CCCC2=O)nc2ccccc2c1=O	-	.	.	.	.	.
CC(Sc1ccc(Cl)cc1)C(=O)Nc1ccc2c(c1)OCO2 (stereo not drawn)	-	-	-	-	-	-
CC(=O)NC1=NC(=O)/C(=C/c2cc(C)n(-c3cccc(C(=O)O)c3)c2C)S1	-6.4	.	.	.	-	-
Cc1ccc(S(=O)(=O)N2CCN(c3ncnc4scc(-c5ccccc5)c34)CC2)cc1	-31	.	.	.	.	.
CCc1cccc(NC(=O)C2CCCN(S(=O)(=O)c3cccnc3)C2)c1 (stereo not drawn)	-	-	-	-	-	-
Fc1ccc(NC(=S)NCCc2ccc(Cl)cc2)cc1	-	-	-	-	-4.44	-
O=C(OCn1ncc(Br)c(Br)c1=O)c1ccccc1Cl	-	-	-	-	-	-
CSC1=C(C#N)C(CC(C)C)C(C(C)=O)=C(C)N1 (stereo not drawn)	-	-	-	-	-6.5	-
CCOc1ccc(CNc2ccc(S(N)(=O)=O)cc2)cc1	-5.1	-	-	-	-	-
COc1ccccc1C(=O)N/N=C/c1c[nH]c2ccccc12	-	-	-	-	-	-
CC(=O)Oc1ccc2c3c(c(=O)oc2c1)CCCC3	-	-	-	-	-	-
O=C(Cc1cccs1)Nc1cc(SCCO)cc([N+](=O)[O-])c1	-	-	-	-	-	-
CSc1cccc(CN2CCCC(C(=O)Nc3cccc(-n4cccn4)c3)C2)c1 (stereo not drawn)	-	-	-	-	-	-

High-throughput results from PubChem BioAssay.
